This is an account of results in PubChem BioAssay (NCATS).

For experiment [1], the target named is Luciferin 4-monooxygenase (Photinus pyralis) (UniProt P08659). Briefly: Biochemical firefly luciferase enzyme assay for NPC (AID 624030).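 Note: purified P. pyralis luciferase at 10 nM with luciferin and ATP substrate; nearly all actives have a fitted effect of over 70% in size.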 The essentials: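 Counter-screen for direct inhibition of the luciferase enzyme by approved-drug library compounds, run at 10 nM enzyme in 50 mM Tris acetate (final). Luminescence was read within 5 min of enzyme-buffer addition and normalized to PTC124 versus DMSO (0%).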

Experiment [2] in a line: S16 Schwann cell viability assay (CellTiter-Glo assay) (AID 624031).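 Note: cellular ATP luminescence as a viability measure; nearly all actives have a fitted effect of over 70% in size.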 The essentials:
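Native S16 rat Schwann cells in DMEM/10% FBS without phenol red were incubated overnight, then exposed to compounds for 24 h at 37 °C/5% CO2. Viability was read as ATP luminescence (CellTiter-Glo), normalized to no-cell wells and DMSO (0%).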

A short description of experiment [3]: S16 Schwann cell PMP22 intronic element beta-lactamase assay (AID 624044; calls by dose curve; note: nearly all actives have a fitted effect of over 15% in size; note: potency is the fitted concentration of half-maximal effect). The note with it: S16 rat Schwann cells, PMP22 element beta-lactamase FRET, 24 h; ratio activity, negative = inhibition: at 38.3 µM (top of the series). The essentials:
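Beta-lactamase reporter under a PMP22 intronic regulatory element in stable S16 rat Schwann cells; 24 h compound exposure. 460 nm blue signal normalized between DMSO (0%) and potassium clavulanate, with 535 nm FRET tracking viability; curves classed by r2 and response.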

The subject of experiment [4] is 7G8. Briefly: qHTS profiling for inhibitors of Plasmodium falciparum proliferation (AID 504749). Note: nearly all actives have a fitted effect of over 60% in size. Note: potency is the fitted concentration of half-maximal effect. The note with it: P. falciparum in erythrocytes, SYBR Green DNA, 72 h; series mostly up to 28.7 µM. The essentials: (§1)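 Quantitative HTS: compounds pinned into medium, infected erythrocytes added (0.3% parasitemia, 2.5% hematocrit), 72 h culture at 37 C under 5% CO2. Saponin/Triton lysis with SYBR Green I, overnight RT, then fluorescence read.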
(In general: qHTS replaces the single test concentration by a dilution series.)

The subject of experiment [5] is ATS95. The description is as above. The note with it: P. falciparum in erythrocytes, SYBR Green DNA, 72 h; series mostly up to 28.7 µM. The essentials: as §1
The subject of experiment [6] is CP215. The description is as above. The note with it: P. falciparum in erythrocytes, SYBR Green DNA, 72 h; series mostly up to 28.7 µM. The essentials:
as §1

Experiment [7] concerns CP247. The experiment is described as above. The note with it: P. falciparum in erythrocytes, SYBR Green DNA, 72 h; series mostly up to 28.7 µM. The essentials: as §1
The subject of experiment [8] is CP260. The experiment is described as above. The note with it: P. falciparum in erythrocytes, SYBR Green DNA, 72 h; series mostly up to 28.7 µM. The essentials:
as §1

For experiment [9], the system named is CP266. The description is as above. The note with it: P. falciparum in erythrocytes, SYBR Green DNA, 72 h; series mostly up to 28.7 µM. The essentials: as §1
The subject of experiment [10] is CP291. The description is as above. The settings on record: P. falciparum in erythrocytes, SYBR Green DNA, 72 h; series mostly up to 28.7 µM. The essentials: as §1
Experiment [11] concerns CP297. The experiment is described as above. The note with it: P. falciparum in erythrocytes, SYBR Green DNA, 72 h; series mostly up to 28.7 µM. The essentials: as §1
In experiment [12] the test system is DIV17. Described as above. The note with it: P. falciparum in erythrocytes, SYBR Green DNA, 72 h; series mostly up to 28.7 µM. The essentials:
as §1

Experiment [13] has as its system GB4. Described as above. The note with it: P. falciparum in erythrocytes, SYBR Green DNA, 72 h; series mostly up to 28.7 µM. The essentials: as §1
Experiment [14] has as its system P93_24. The experiment is described as above. The settings on record: P. falciparum in erythrocytes, SYBR Green DNA, 72 h; series mostly up to 28.7 µM. The essentials:
as §1

For experiment [15], the system named is PC15. The description is as above. The settings on record: P. falciparum in erythrocytes, SYBR Green DNA, 72 h; series mostly up to 28.7 µM. The essentials:
as §1

Experiment [16] has as its system PC49. The description is as above. The note with it: P. falciparum in erythrocytes, SYBR Green DNA, 72 h; series mostly up to 28.7 µM. The essentials: as §1
The test system of experiment [17] is TAB109. The experiment is described as above. The note with it: P. falciparum in erythrocytes, SYBR Green DNA, 72 h; series mostly up to 28.7 µM. The essentials:
as §1

For experiment [18], the system named is TAB165. The experiment is described as above. The note with it: P. falciparum in erythrocytes, SYBR Green DNA, 72 h; series mostly up to 28.7 µM. The essentials: as §1
Experiment [19] concerns CP335. The description is as above. The settings on record: P. falciparum in erythrocytes, SYBR Green DNA, 72 h; series mostly up to 28.7 µM. The essentials:
as §1

In experiment [20] the test system is PC26. The description is as above. The settings on record: P. falciparum in erythrocytes, SYBR Green DNA, 72 h; series mostly up to 28.7 µM. The essentials: as §1

Each structure is given as a SMILES string. Inconclusive results are not listed. Activity calls are given as the source filed them. Unless noted, calls come from the whole dose curve; as a rule, active = well fitted curve in the direction sought with a large enough effect; inconclusive = small, poorly fitted or top-dose-only effect, or another doubt; inactive = no such curve, though single readings can be large; an effect the other way counts as inactive or inconclusive.

Luciferin 4-monooxygenase (Photinus pyralis), sequence (P08659 whole entry, looked up): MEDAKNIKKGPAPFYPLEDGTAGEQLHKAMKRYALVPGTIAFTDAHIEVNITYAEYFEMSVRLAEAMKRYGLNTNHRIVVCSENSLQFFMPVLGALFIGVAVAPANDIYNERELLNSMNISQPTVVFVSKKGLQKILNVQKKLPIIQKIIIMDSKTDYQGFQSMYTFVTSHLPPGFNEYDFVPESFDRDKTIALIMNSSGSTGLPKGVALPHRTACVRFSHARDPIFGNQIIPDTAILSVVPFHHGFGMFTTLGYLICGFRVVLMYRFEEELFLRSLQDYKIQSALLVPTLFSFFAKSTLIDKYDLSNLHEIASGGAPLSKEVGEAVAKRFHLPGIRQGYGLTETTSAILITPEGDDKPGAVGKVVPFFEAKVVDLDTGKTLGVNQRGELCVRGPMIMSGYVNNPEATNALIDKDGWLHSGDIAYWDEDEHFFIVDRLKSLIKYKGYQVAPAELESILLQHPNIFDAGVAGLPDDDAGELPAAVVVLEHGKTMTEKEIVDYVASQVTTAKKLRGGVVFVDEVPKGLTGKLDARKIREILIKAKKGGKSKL

`CN(C)CC/C=C1\c2ccccc2COc2ccc(CC(=O)O)cc21`: the Potency entry in [1], in [2], in experiment [3], in experiment [4], in experiment [5] and in [6] was “inactive” throughout. Besides, the Potency result in experiment [7], in experiment [8], in experiment [9], in [10], in [11] and in experiment [12] was “inactive” each time. Besides, the Potency entry in experiment [13], in [14], in experiment [15], in experiment [16], in [17] and in [18] was “inactive” throughout.

As to `CC1(C)OC[C@@H]2O[C@@]3(C(=O)O)OC(C)(C)O[C@@H]3[C@@H]2O1`, the Potency entry in experiment [1], in experiment [2], in experiment [3], in experiment [4], in [5] and in experiment [6] was “inactive” each time. Also, the Potency result in experiment [7], in [8], in experiment [9], in experiment [10], in experiment [11] and in experiment [19] was “inactive” each time. In addition, the Potency result in [12], in experiment [13], in experiment [14], in experiment [15], in [20] and in experiment [16] was “inactive” in each case. Besides, the Potency entry in experiment [17] and in experiment [18] was “inactive” in each case.

As to `O=C1C(I)=CC(=C(c2cc(I)c(O)c(I)c2)c2ccccc2C(=O)O)C=C1I`, the Potency result in experiment [2], in [3], in experiment [4], in experiment [5], in [6] and in [7] was “inactive” in each case. Moreover, the Potency result in [8], in experiment [9], in experiment [10], in experiment [11], in experiment [19] and in experiment [12] was “inactive” throughout. The Potency result in experiment [13], in experiment [14], in [15], in experiment [20], in experiment [16] and in [17] was “inactive” throughout. Further, the Potency entry in experiment [18] was “inactive”.

For the compound `CC1OC(OC2CCC3(C)C(CCC4C3CC(O)C3(C)C(C5=CC(=O)OC5)CCC43O)C2)CC(O)C1OC1CC(O)C(OC2CC(O)C(OC3OC(CO)C(O)C(O)C3O)C(C)O2)C(C)O1` (stereo not drawn), the Potency entry in experiment [1], in experiment [2], in experiment [3], in experiment [4], in experiment [5] and in experiment [6] was “inactive” throughout. Besides, the Potency entry in experiment [7], in [8], in experiment [9], in experiment [10], in experiment [11] and in [19] was “inactive” each time. The Potency entry in experiment [12], in experiment [13], in experiment [14], in experiment [15], in [16] and in experiment [17] was “inactive” each time. For the same compound, the Potency entry in experiment [18] is “inactive”.

Take `CCCC(=O)O[C@]1(C(=O)COC(C)=O)CC[C@H]2C3C[C@H](F)C4=CC(=O)C=CC4(C)[C@@]3(F)[C@@H](O)CC21C` (stereo partly drawn): the Potency result in [1], in experiment [2], in [5], in experiment [6], in experiment [7] and in [8] was “inactive” in each case. Also, the Potency entry in experiment [9], in [10], in experiment [11], in experiment [19], in experiment [15] and in [16] was “inactive” each time. The Potency entry in experiment [17] was “inactive”. For the same compound, the Potency in [4] was 11.2 µM (active).

As to `CC1CCC(C(C)C)C(O)C1` (stereo not drawn), the Potency entry in [2], in experiment [3], in experiment [4], in experiment [5], in [6] and in experiment [7] was “inactive” throughout. Also, the Potency entry in experiment [8], in experiment [9], in [10], in experiment [11], in [19] and in experiment [12] was “inactive” throughout. Moreover, the Potency result in [13], in experiment [14], in [15], in experiment [20], in experiment [16] and in experiment [17] was “inactive” in each case. In addition, the Potency entry in experiment [18] is “inactive”.

On to `C=C1NC(=O)c2cc(CN(C)c3ccc(C(=O)N[C@@H](CCC(=O)O)C(=O)O)s3)ccc2N1`, for which the Potency result in experiment [2], in experiment [4], in experiment [5], in experiment [6], in [7] and in experiment [8] was “inactive” each time. Also, the Potency entry in experiment [9], in [19], in experiment [12], in experiment [15], in [16] and in experiment [17] was “inactive” in each case. The Potency result in [18] is “inactive”. Also, the Potency in [3] is 7.9 nM (active).

As for `CNC1C(O)C(OC2C(NC(=O)C(O)CN)CC(N)C(OC3OC(CN)C(O)C(O)C3O)C2O)OCC1(C)O` (stereo not drawn), the Potency entry in experiment [1], in experiment [2], in experiment [3], in experiment [4], in [5] and in experiment [6] was “inactive” throughout. For the same compound, the Potency entry in [7], in experiment [8], in [9], in experiment [10], in experiment [11] and in experiment [12] was “inactive” throughout. Also, the Potency result in experiment [13], in experiment [14], in [15], in experiment [20], in experiment [16] and in experiment [17] was “inactive” in each case. Moreover, the Potency result in experiment [18] is “inactive”.

Take `CO/N=C(/C(=O)N[C@@H]1C(=O)N2C(C(=O)O)=C(CSc3nnnn3C)CS[C@H]12)c1csc(N)n1`: the Potency result in experiment [1], in experiment [2], in [4], in [5], in experiment [6] and in [7] was “inactive” in each case. The Potency result in [8], in [10], in experiment [11], in experiment [19], in experiment [12] and in experiment [13] was “inactive” in each case. In addition, the Potency entry in experiment [14], in experiment [15], in experiment [20], in experiment [16], in experiment [17] and in experiment [18] was “inactive” throughout.

Regarding `CC(=O)N1CC(O)CC1C(=O)O` (stereo not drawn), the Potency entry in experiment [1], in experiment [2], in experiment [3], in [4], in experiment [5] and in experiment [6] was “inactive” in each case. For the same compound, the Potency entry in experiment [7], in experiment [9], in experiment [10], in experiment [11], in [19] and in [12] was “inactive” each time. Besides, the Potency entry in [13], in experiment [14], in experiment [15], in experiment [20], in [16] and in experiment [17] was “inactive” in each case. Also, in [18], the Potency entry was “inactive”.

As for `CC(=O)C1(O)Cc2c(O)c3c(c(O)c2C(OC2CC(N)C(O)C(C)O2)C1)C(=O)c1c(O)cccc1C3=O` (stereo not drawn), the Potency in experiment [3] was 99.9 nM (active); in experiment [4], 0.708 µM (active); in experiment [5], 6.31 µM (active); in [7], 5.01 µM (active); in experiment [8], 3.98 µM (active); in experiment [9], 15.1 µM (active). Moreover, the Potency was 5.36 µM (active) in experiment [19]; 5.36 µM (active) in experiment [12]; 6.75 µM (active) in experiment [13]; 6.31 µM (active) in [14]; 11.2 µM (active) in experiment [15]; 5.36 µM (active) in experiment [20]. Further, the Potency is 6.31 µM (active) in experiment [16], 5.62 µM (active) in [17] and 4.47 µM (active) in experiment [18].

In the case of `CO/N=C(/C(=O)N[C@@H]1C(=O)N2C(C(=O)O)=C(CSC(=O)c3ccco3)CSC12)c1csc(N)n1` (stereo partly drawn), the Potency entry in experiment [1], in experiment [2], in [3], in [4], in [5] and in experiment [6] was “inactive” each time. The Potency entry in [7], in experiment [8], in experiment [9], in [10], in experiment [11] and in experiment [19] was “inactive” throughout. Further, the Potency entry in [12], in [14], in experiment [15], in [20], in [16] and in experiment [17] was “inactive” in each case. Moreover, the Potency result in experiment [18] was “inactive”.
